A number with no mark means an inactive call. Inconclusive results are not listed. Active and inactive are the calls of the source. Unless noted, calls follow the shape of the dose curve; as a rule, active = well fitted curve in either direction with a large enough effect (not every such curve was filed as active); inconclusive = small, poorly fitted or top-dose-only effect, or another doubt; inactive = flat fitted curve, though single readings scatter.

Assay [1] concerns the target Lysosomal acid glucosylceramidase (Homo sapiens) (UniProt P04062). As to the kind of experiment: Glucocerebrosidase-p2 (AID 348; in the data active = potency below about 10 µM; also: potency is read from the fitted curve at half-maximal effect). To be noted: purified GBA, blue fluorogenic substrate, 40 min. An outline of the steps: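 Normal human glucocerebrosidase (0.2 nM) with blue fluorogenic substrate (80 uM final) in citrate/phosphate pH 5.9 with 10mM sodium taurocholate, 0.01% tween-20; 40 min RT, NaOH/glycine stop; fluorescence Ex 365/Em 440; AC50 from a titration from 0.6 nM upwards.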

Assay [2] can be described thus: AP1 Signaling Pathway (AID 357). Also: % is scaled to controls: 0 for no effect and ±100 for the full control effect. To be noted: ME-180 AP-1-bla reporter, EGF-induced, beta-lactamase ratio, 5 h; at 7.69 µM (top of the series) unless noted. In outline: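 Cells are seeded overnight, exposed to compound titrations and an EC50 level of EGF for 5 hours at 37 °C, then loaded with CCF4 dye for 2.5 hours. Beta-lactamase activity under the AP-1 element is read as a blue/green ratio.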

The target of assay [3] is Cytochrome P450 1A2 (Homo sapiens) (UniProt P05177). As to the kind of experiment: p450-cyp1a2 (AID 410; calls by dose curve; also: potency is read from the fitted curve at half-maximal effect;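 as to activity change, negative = inhibition: -100% = full effect of reference inhibitor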). Conditions: recombinant CYP1A2, luciferin-ME demethylation, luminescence; series mostly up to 11.4 µM. An outline of the steps: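 O-Demethylation of luciferin 6' methyl ether by human CYP1A2 is monitored as luciferase luminescence. Substrate sits at Km (100uM); enzyme is 20nM. Values are scaled to 57 uM furafylline as maximal inhibition.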

Assay [4] is described as follows: Stat Signaling Pathway (AID 446).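 Also: ME-180 cervical cancer cells given 40 pM IL-6 alongside compound; SIE-controlled beta-lactamase reporter measured as 460/530 nm FRET emission ratio; % is scaled to controls: 0 for no effect and ±100 for the full control effect.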 Conditions: ME-180 (cervical carcinoma) SIE beta-lactamase reporter, IL-6 stimulated, 5 h; at 7.69 µM (top of the series) unless noted. In outline:
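Compound effects on IL-6-induced STAT reporter activity were measured in ME-180 cells. After overnight culture, cells were co-treated with 40 pM IL-6 for 5 hrs before beta-lactamase substrate loading at room temperature.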

Assay [5] deals with Glucocorticoid receptor (Homo sapiens) (UniProt P04150). The experiment in a line: GR-GFP Redistribution (AID 450;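 active = compounds whose dose series gives a full or clear partial fitted curve of increased nuclear translocation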; also: potency is read from the fitted curve at half-maximal effect). To be noted: U2OS GR-GFP nuclear translocation, laser cytometry, 2 h.
Assay [6] has as its target Mitogen-activated protein kinase 10 (Mus musculus) (UniProt Q61831). The experiment in a line: JNK3 AlphaScreen Assay (AID 530).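 Also: kinase came from lysate of stimulated human HepG2 cells; signal reports phosphorylation of biotinylated GST-cJun 1-79 at Ser73 with 10 µM ATP; % is scaled to controls: 0 for no effect and ±100 for the full control effect.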 Conditions: JNK3 lysate, c-Jun phosphorylation; series mostly up to 57.1 µM. An outline of the steps:
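Activity was read by AlphaScreen after JNK3-containing HepG2 lysate (cytokine pre-activated) phosphorylated biotinylated GST-cJun with 10 uM ATP at room temperature. Phospho-Ser73 cJun antibody with Protein-A acceptor beads provided detection.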
(In general: Bead proximity is the source of the signal in Alpha formats.)

In assay [7] the target is 3',5'-cyclic-AMP phosphodiesterase 4B (Homo sapiens) (UniProt Q07343). As to the kind of experiment: qHTS Assay for Inhibitors of PDE-IV (AID 607; active = well fitted activation curve with a large enough effect in the main read-out, with a control signal flat, not every such curve was filed as active; also: % of control where 0% means no effect). To be noted: HEK293 ACTOne CNG channel cells, membrane potential fluorescence; series mostly up to 22.9 µM. An outline of the steps:
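ACTOne HEK293 cells carry a modified cAMP-gated CNG channel and express endogenous PDE4; plated 1000 cells/well, compounds up to 22.9 uM final. Membrane-potential dye fluorescence (ex 535/em 590) was read; parental cells received 10 uM forskolin + 100 uM RO 20-1724.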
(In qHTS, concentration-response curves come from the screen itself.)

Assay [8] can be described thus: NFAT Signaling Pathway (AID 444).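 Also: carbachol stimulus at about its EC50 of 1 µM final; % is scaled to controls: 0 for no effect and ±100 for the full control effect.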 Conditions: Jurkat NFAT-bla M1, carbachol, beta-lactamase ratio, 5 h; at 7.69 µM (top of the series) unless noted. An outline of the steps: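 Jurkat cells with NFAT-driven β-lactamase reporter and co-expressed M1 receptor, stimulated with carbachol (final 1 uM, ~EC50), compound titration, 5 h at 37 °C. CCF4 loaded 1 h at RT; 460/530 nm ratio gave %activity and AC50.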

For assay [9], the target named is Glucocorticoid receptor (Homo sapiens) (UniProt P04150). The experiment in a line: GR-EFC Redistribution (AID 451; calls by dose curve; also: potency is read from the fitted curve at half-maximal effect). To be noted: CHO-K1 GR-EFC translocation, beta-gal luminescence, 2 h. In outline: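 CHO-K1 cells expressing nuclear EA and GR-ED fragments of b-gal; compounds titrated up to 46 uM final, 2 h at 37 C. GR nuclear translocation read as complemented b-gal luminescence after 1 h RT detection.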

In assay [10] the target is Luciferin 4-monooxygenase (Photinus pyralis) (UniProt P08659). As to the kind of experiment: Biochemical firefly luciferase enzyme assay for NPC (AID 624030; active = well fitted curve in the direction sought with a large enough effect; an effect the other way counts as inactive or inconclusive;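 also: purified P. pyralis luciferase at 10 nM with luciferin and ATP substrate; 0% = DMSO and -100% = full luciferase inhibition by PTC124 control; nearly all actives have a fitted effect of over 70% in size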). To be noted: purified P. pyralis luciferase, luminescence, 5 min; series mostly up to 58.6 µM. In outline:
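Purified P. pyralis luciferase at 10 nM in 50 mM Tris Acetate (final), luminescence read within 5 minutes of enzyme addition to compounds. Activity normalised to PTC124 versus DMSO; concentration-response curves classed by r2, magnitude and activity.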

Assay [11] deals with Cytochrome P450 3A4 (Homo sapiens) (UniProt P08684). The experiment in a line: qHTS Assay for Activators of Cytochrome P450 3A4 (AID 885; active = well fitted curve in the direction sought with a large enough effect; an effect the other way counts as inactive or inconclusive; also: nearly all actives have a fitted effect of over 65% in size). Conditions: recombinant CYP3A4, Luciferin-PPXE luminescence, 60 min; series mostly up to 57.1 µM. In outline:
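CYP3A4 activity: Luciferin-PPXE O-dealkylation, 25uM substrate, 200mM KPO4, RT throughout. Read-out is luciferase luminescence; higher values reflect activation.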

Assay [12] has as its target Cytochrome P450 2D6 (Homo sapiens) (UniProt P10635). As to the kind of experiment: qHTS Assay for Inhibitors and Substrates of Cytochrome P450 2D6 (AID 891; active = well fitted curve in the direction sought with a large enough effect; an effect the other way counts as inactive or inconclusive; also: potency is read from the fitted curve at half-maximal effect; nearly all actives have a fitted effect of over 60% in size). Conditions: recombinant CYP2D6, luciferin-ME EGE luminescence; series mostly up to 11.4 µM. An outline of the steps:
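Luminescent read-out of luciferin formed by 5 nM human CYP2D6 demethylating 30 uM Luciferin-ME EGE (Km level) over 60 min at room temperature after NADPH regeneration addition. Data normalized to full inhibition by 1.43 uM quinidine.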

For assay [13], the target named is Cytochrome P450 2C19 (Homo sapiens) (UniProt P33261). The experiment in a line: qHTS Assay for Inhibitors and Substrates of Cytochrome P450 2C19 (AID 899; active = well fitted curve in the direction sought with a large enough effect; an effect the other way counts as inactive or inconclusive; also: nearly all actives have a fitted effect of over 60% in size; also: potency is read from the fitted curve at half-maximal effect). To be noted: recombinant CYP2C19, luciferin-H EGE luminescence; series mostly up to 11.4 µM. In outline:
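Luminescent read-out of luciferin formed from Luciferin-H EGE (10uM, equal to KM). Enzyme 5nM in 50mM KPO4; compound added, 10 min at 37C, then NADPH regenerating system for 60 min at 37C. Full inhibition defined by 57uM ketoconazole.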

3',5'-cyclic-AMP phosphodiesterase 4B (Homo sapiens), sequence (Q07343 whole entry, looked up): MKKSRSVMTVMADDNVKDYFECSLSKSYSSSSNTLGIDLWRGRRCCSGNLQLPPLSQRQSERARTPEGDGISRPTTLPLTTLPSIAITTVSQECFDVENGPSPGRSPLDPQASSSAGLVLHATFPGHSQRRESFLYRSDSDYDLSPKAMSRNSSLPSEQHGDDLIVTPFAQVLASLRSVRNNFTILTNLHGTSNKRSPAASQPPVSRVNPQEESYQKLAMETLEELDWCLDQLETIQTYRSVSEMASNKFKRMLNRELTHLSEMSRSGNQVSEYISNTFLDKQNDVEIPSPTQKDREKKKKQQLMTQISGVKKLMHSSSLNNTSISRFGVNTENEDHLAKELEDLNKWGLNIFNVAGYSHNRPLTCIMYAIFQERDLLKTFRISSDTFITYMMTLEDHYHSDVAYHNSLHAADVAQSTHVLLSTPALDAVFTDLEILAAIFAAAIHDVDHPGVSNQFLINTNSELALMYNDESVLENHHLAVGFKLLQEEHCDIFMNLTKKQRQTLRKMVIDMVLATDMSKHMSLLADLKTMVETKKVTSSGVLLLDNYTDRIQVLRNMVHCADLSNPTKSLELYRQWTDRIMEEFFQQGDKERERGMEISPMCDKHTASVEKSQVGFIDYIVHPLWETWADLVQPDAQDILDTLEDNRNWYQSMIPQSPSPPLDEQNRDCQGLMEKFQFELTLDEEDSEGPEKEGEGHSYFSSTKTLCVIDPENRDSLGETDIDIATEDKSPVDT
Cytochrome P450 1A2 (Homo sapiens), sequence (P05177 whole entry, looked up): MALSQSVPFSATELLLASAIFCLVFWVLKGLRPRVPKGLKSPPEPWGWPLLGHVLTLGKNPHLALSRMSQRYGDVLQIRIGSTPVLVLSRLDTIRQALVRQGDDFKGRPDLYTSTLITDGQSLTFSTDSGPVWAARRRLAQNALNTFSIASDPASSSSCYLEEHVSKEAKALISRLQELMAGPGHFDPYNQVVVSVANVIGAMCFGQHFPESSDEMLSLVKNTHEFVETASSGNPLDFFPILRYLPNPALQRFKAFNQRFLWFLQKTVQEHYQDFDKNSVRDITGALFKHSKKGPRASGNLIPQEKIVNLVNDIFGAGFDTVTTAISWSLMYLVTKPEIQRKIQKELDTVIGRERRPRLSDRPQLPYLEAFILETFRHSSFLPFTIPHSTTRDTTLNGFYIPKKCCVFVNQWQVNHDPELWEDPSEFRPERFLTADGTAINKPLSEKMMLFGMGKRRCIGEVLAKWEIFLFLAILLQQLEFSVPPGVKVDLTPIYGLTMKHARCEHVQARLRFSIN
Glucocorticoid receptor (Homo sapiens), sequence (P04150 whole entry, looked up, the tested form may be a part): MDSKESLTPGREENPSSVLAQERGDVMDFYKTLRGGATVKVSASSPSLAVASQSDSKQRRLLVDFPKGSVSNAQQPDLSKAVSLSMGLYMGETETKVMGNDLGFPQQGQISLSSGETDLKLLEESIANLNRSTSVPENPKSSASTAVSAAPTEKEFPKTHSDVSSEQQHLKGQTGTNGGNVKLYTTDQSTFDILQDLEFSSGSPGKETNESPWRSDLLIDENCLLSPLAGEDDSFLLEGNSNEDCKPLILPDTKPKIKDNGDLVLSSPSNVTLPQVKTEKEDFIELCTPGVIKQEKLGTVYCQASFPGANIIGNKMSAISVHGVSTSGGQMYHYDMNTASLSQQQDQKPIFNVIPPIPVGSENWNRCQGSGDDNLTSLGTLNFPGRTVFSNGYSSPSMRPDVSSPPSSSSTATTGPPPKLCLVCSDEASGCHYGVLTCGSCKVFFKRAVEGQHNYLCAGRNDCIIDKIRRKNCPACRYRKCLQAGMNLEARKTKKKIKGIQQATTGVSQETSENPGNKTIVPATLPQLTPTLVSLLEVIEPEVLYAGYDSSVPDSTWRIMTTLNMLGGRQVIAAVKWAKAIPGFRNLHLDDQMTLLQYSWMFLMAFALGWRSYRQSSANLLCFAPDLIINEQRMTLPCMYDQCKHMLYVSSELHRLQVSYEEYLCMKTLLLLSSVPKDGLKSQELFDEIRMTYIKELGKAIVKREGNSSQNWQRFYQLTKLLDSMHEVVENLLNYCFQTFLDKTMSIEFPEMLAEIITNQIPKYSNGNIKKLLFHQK
Lysosomal acid glucosylceramidase (Homo sapiens), sequence (P04062 whole entry, looked up): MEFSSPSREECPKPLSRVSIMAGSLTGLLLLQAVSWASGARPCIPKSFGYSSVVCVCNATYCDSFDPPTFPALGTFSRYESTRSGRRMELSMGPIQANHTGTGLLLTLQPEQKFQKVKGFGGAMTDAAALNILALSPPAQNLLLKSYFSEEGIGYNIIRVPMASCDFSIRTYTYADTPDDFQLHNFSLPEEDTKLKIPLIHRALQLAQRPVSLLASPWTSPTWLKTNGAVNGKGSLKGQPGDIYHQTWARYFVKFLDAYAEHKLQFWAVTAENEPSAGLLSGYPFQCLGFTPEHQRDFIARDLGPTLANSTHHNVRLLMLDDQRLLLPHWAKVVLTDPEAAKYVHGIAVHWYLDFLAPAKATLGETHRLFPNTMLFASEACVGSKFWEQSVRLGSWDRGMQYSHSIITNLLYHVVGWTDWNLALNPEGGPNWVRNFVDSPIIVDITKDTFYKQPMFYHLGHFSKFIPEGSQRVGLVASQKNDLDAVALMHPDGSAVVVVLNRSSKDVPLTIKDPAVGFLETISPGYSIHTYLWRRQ
Cytochrome P450 2C19 (Homo sapiens), sequence (P33261 whole entry, looked up): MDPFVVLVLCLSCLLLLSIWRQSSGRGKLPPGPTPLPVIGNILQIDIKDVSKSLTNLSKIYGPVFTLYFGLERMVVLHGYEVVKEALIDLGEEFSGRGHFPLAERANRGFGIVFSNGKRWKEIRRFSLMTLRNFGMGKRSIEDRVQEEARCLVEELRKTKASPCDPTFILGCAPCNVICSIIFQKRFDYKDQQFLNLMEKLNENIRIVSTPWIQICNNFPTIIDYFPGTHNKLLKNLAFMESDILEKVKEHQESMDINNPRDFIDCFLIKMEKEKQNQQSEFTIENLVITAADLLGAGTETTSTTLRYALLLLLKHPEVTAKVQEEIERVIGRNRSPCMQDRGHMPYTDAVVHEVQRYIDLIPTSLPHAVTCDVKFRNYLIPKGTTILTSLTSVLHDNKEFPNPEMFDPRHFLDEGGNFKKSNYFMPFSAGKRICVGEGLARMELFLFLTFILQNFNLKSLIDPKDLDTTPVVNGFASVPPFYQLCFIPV
Cytochrome P450 3A4 (Homo sapiens), sequence (P08684 whole entry, looked up): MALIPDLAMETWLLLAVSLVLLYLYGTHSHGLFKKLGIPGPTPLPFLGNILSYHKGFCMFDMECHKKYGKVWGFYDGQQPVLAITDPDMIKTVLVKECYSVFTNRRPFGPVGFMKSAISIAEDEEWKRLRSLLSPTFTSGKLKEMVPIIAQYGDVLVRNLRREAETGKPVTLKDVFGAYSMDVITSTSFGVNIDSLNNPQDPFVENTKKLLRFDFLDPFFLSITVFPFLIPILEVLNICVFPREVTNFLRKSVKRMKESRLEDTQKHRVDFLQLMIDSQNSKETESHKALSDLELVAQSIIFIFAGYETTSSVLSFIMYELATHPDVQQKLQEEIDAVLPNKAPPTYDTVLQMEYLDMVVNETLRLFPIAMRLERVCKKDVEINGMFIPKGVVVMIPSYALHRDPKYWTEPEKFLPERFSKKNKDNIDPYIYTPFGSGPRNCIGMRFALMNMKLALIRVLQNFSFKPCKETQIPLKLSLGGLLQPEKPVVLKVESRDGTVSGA
Luciferin 4-monooxygenase (Photinus pyralis), sequence (P08659 whole entry, looked up): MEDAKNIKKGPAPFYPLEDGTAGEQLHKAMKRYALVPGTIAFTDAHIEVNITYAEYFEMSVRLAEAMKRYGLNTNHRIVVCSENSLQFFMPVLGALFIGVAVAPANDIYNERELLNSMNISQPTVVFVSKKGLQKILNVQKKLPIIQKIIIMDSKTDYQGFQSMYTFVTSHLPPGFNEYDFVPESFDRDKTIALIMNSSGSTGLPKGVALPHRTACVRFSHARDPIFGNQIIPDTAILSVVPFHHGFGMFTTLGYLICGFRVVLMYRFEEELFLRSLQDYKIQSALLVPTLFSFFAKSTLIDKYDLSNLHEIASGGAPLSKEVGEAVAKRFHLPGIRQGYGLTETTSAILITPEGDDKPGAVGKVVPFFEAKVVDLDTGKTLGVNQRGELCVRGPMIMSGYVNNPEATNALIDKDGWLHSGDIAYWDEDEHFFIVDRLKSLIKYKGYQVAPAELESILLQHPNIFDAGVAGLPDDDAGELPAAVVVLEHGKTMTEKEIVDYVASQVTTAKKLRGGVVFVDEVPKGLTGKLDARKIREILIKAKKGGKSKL
Cytochrome P450 2D6 (Homo sapiens), sequence (P10635 whole entry, looked up): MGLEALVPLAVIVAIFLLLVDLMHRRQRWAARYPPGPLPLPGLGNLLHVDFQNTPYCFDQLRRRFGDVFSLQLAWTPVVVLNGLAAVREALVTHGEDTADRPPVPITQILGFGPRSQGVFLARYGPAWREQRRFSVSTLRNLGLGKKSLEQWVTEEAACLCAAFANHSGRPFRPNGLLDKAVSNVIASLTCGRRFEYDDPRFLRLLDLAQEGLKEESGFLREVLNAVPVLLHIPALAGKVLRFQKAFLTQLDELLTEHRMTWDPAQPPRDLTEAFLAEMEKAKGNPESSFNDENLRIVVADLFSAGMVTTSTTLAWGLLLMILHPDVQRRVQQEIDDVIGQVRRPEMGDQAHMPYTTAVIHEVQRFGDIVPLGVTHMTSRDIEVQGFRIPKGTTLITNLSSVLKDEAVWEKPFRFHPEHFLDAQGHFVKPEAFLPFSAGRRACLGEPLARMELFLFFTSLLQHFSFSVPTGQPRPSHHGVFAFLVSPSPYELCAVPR

Turning to `c1ccc2c([C@@H]3CCN(CCN4CCOCC4)C3)c[nH]c2c1`, the figures for the Potency in assay [1] and in assay [5] were > 11.4 µM and > 46 µM, respectively. Further, the activity change, negative = inhibition in [2] is -11.8%; in [6] it was 3.19% [at 11.4 µM]. Also, in assay [3], the Potency result was “inactive”. Besides, the activity, negative = inhibition in assay [4] was 0.702%. For the same molecule, the call in [7] was inactive.

On to `CN1CCN(c2ccc([N+](=O)[O-])c3[nH]o[n+](=O)c23)CC1`, for which the Potency in assay [1] is > 11.4 µM; in [3], 0.398 µM (active); in [5] it was > 46 µM. Also, the activity change, negative = inhibition in assay [2] is -7.81%; in assay [6], -3.28% [at 11.4 µM]. Also, the activity, negative = inhibition in [4] was 11.3%. In addition, in assay [7], the call was inactive.

In the case of `O=S(=O)(NCCO)c1cc[c]([Sb](=[O])([OH])[OH])cc1`, the values for the Potency in assay [1], in assay [5] and in assay [9] were > 11.4 µM, > 46 µM and > 9.22 µM, respectively. In addition, the activity change, negative = inhibition was -1.39% in assay [2], 16.2% in assay [8] and 1.82% [at 11.4 µM] in assay [6]. Further, the activity, negative = inhibition in assay [4] is 6.67%. The molecule was called inactive in assay [7].

Take `O=c1[nH]cnc2[nH]cc(CN3CCCCC3)c12`: the Potency in assay [1] is > 11.4 µM. Also, the activity change, negative = inhibition in assay [2] was 2.74%; in [6], 0.447% [at 11.4 µM]. Further, in assay [3], the Potency entry was “inactive”. For the same molecule, the activity, negative = inhibition in assay [4] was 0.346%. For the same molecule, the molecule was classed as inactive in assay [7] and in assay [10].

With `NCCSC(c1ccccc1)c1ccccc1`, the Potency is > 11.4 µM in assay [1]; 1.58 µM (active) in assay [3]; > 46 µM in assay [5]; > 9.22 µM in assay [9]; 0.794 µM (active) in assay [12]; 1.26 µM (active) in assay [13]. Moreover, the activity change, negative = inhibition in assay [2] was 6.46%; in [6], 1.83% [at 11.4 µM]. The molecule was called inactive in assay [7]. Moreover, the activity change, positive = activation in [11] is -39.5% [at 11.4 µM].

On to `CN(C)CCCNc1c2c(nc3ccc(Cl)cc13)CCCC2`, for which the Potency was > 11.4 µM in assay [1], > 46 µM in assay [5] and > 9.22 µM in assay [9]. Also, the activity change, negative = inhibition is -1.02% in assay [2], -26.1% in assay [8] and 3.7% [at 11.4 µM] in [6]. Besides, in [4], the activity, negative = inhibition was 10%. Further, in assay [7], the result was inactive.

Consider `C[C@@]12CC[C@H](O)C[C@@H]1CC[C@@H]1[C@@H]2CC[C@@]2(C)[C@@H](C3=CC(=O)OC3)[C@H](O)C[C@]12O`, for which the Potency in [1] is > 11.4 µM; in [5], > 46 µM; in assay [9], > 9.22 µM. The activity change, negative = inhibition in [2] was 15.5%; in assay [6] it was 1.8% [at 11.4 µM]. The Potency entry in assay [3] and in assay [13] was “inactive” throughout. The activity, negative = inhibition in assay [4] is 8.74%. In assay [7], the call was inactive.

Take `O=C(O)C[C@H]1OCC=C2CN3CC[C@@]45C6=CC(=O)C(=O)C([N+](=O)[O-])=C6N[C@H]4[C@H]1[C@H]2C[C@@H]35`: the Potency in [1] was > 11.4 µM; in assay [5] it was > 46 µM; in [9], > 9.22 µM. The activity change, negative = inhibition is 4.93% in [2], 2.25% in [8] and -0.499% [at 11.4 µM] in assay [6]. Also, in [4], the activity, negative = inhibition was 2.08%. For the same molecule, the call in assay [7] was inactive.

These data come from PubChem BioAssay (NCATS).
